Screening data (PubChem BioAssay)
Rows were chosen to be rich in hits. Some 3.9% of all compounds tested hit in one or more screens of this group.
ALR H2O2 inh – human ALR oxidase inhibition via reduced H2O2 | P55789 | purified ALR, DTT oxidation, H2O2 HRP-luminol luminescence | inhibition, % (concentration not given with the values) | actives 3.8% (n = 290,000) | AID 485317;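 active = mean replicate inhibition above about 79%, with every replicate also reaching it, limit read from the data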
Target sequence (P55789 whole entry, looked up): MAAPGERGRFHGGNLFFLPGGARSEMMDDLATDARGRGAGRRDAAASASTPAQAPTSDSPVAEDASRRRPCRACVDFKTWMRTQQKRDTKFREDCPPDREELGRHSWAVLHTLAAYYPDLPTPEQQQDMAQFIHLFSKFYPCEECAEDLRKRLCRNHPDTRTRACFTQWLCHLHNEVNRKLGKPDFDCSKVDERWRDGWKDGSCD
CDK5 p35 inh – CDK5/p35 (human) kinase inhibition. Recombinant CDK5/p35, ADP-Glo luminescence, 60 min. inhibition, % at 10 µM. actives 0.01% (n = 330,000);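 active = highest replicate inhibition of at least 50% and at least 75% of replicates reaching 50%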;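 also: plate controls were DMSO neutral control for no effect and GW8510 at 10 µM for full effect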
SUMO Mot1 rescue – inhibitors of SUMOylation pathway: yeast Mot1-301 growth rescue | S. cerevisiae Mot1-301 growth rescue, ATP luminescence, 38.5C; percent above DMSO median, 100 means doubled | growth rescue, % at 18.8 µM | actives 1% (n = 320,000);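 active = every valid replicate shows activation above 250% relative to neutral control wells; inactive = the rest, any valid replicate at or below 250%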;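 also: OY570 slx delta 5 strain wells were the positive control but not used for scaling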
Glyco luc inh – blocks N-linked glycosylation in D54 reporter cells | D54 ERlucT glycosylation luciferase reporter, 24 h; percent of 100 nM tunicamycin response | reporter increase, % at 12.5 µM | actives 0.23% (n = 360,000);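 active = mean luciferase reporter signal, scaled so untreated is 0 and the glycosylation-blocking control 100, at or above a set limit in every replicate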;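 also: luciferase carries N-glycosylation sites so blocking glycosylation raises the light; 0% = median of neutral control wells and 100% = median of 100 nM tunicamycin wells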
NSD2 HMT inh – NSD2 (human) methyltransferase inhibition; actives 0.54% (n = 310,000); inhibition, % at 12.5 µM; NSD2 peptide methylation, AlphaScreen, 120 min; in the data active = inhibition above about 50%
CASP6 VEID inh – blocks human caspase-6 cleavage activity; purified caspase-6, Z-VEID-R110 cleavage fluorescence; inhibition, % at 12.5 µM; actives 0.53% (n = 350,000); AID 686996;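 active = mean inhibition across replicates at least about 35%, with every replicate also reaching that limit, limit read from the data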;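 also: 0% = median of neutral control wells and 100% = no fluorescence left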
Target sequence (P55212 24-179 limits assumed): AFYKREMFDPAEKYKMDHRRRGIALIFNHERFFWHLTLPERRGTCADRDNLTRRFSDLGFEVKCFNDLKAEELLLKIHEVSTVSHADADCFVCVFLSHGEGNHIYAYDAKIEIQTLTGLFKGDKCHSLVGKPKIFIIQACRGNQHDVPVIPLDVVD
Target sequence (P55212 194-293 limits assumed): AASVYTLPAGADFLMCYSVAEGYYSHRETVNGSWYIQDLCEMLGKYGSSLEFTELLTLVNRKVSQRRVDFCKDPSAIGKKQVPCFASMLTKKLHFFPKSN
* = called active by the depositor; · = not tested or not shown.

SMILES	ALR H2O2 inh	CDK5 p35 inh	SUMO Mot1 rescue	Glyco luc inh	NSD2 HMT inh	CASP6 VEID inh
O=C(NCc1ccco1)c1ccc(F)c(S(=O)(=O)N2CCCCC2)c1	0	0	-12	-1	-1	-1
CC#CCN1c2ccccc2[C@]23C[C@@H](C(=O)OC)N(C(=O)c4cc(C)oc4C)C2=NC(C(=O)OC)=C(C(=O)OC)[C@H]13	5	1	26	33*	·	0
C[C@H](CO)N1C[C@H](C)[C@H](CN(C)S(=O)(=O)c2cn(C)cn2)Oc2ccc(NC(=O)CCC(F)(F)F)cc2C1=O	·	·	·	·	·	1
Cc1ccc2nc3c(cc(C(N)=S)c(=N)n3CCCOC(C)C)c(=O)n2c1	6	2	1	37*	17	11
Cc1cc(C)c2cccc(N)c2n1	-10	2	232	9	13	1
O=C(NC(=S)N1CCCC1)c1cccc([N+](=O)[O-])c1	-2	1	-17	0	0	-1
COc1ccc2c3c([nH]c2c1)[C@@H](CO)N(S(C)(=O)=O)CC31CN(C(=O)c2cccnc2)C1	·	·	·	·	·	-1
COc1ccccc1OCC(=O)N1CCCC(Nc2ccc(C)c(C)c2)C1 (stereo unspecified)	98*	0	2	1	8	1
CCOC(=O)C1=C(C)NC(=O)NC1c1ccc(N(C)C)cc1 (stereo unspecified)	·	1	·	-1	·	-2
CCc1c(O)nc(SCC(=O)Nc2ccccc2C)[nH]c1=O	99*	1	3	0	1	·
CC(=O)c1ccc(N2CCN(C(=O)CCS(=O)(=O)c3ccc(C)cc3)CC2)cc1	-9	0	-2	-1	-4	·
Cc1cccc(NC(=O)CSc2nc3ccccc3c(=O)n2C)c1	·	0	-25	0	-5	-1
Cc1ccc(N2C(=O)c3ccc(C(=O)O)cc3C2=O)c(C)c1	-2	0	313*	0	-3	·
COC(=O)C[C@@H]1C[C@H]2c3cc(NC(=O)c4cccnc4)ccc3O[C@H]2[C@H](CO)O1	·	·	·	·	·	-2
Cn1c(SCC(=O)Nc2ccccc2)nc(O)cc1=O	99*	-1	-14	0	-2	2
CN(C)C(=O)c1cccc(-c2ccc([C@@H]3[C@H](CO)N4C(=O)CN(C(=O)C5CCC5)C[C@@H]34)cc2)c1	·	·	·	·	·	1
COC(=O)CSc1nc2sc3c(c2c(=O)n1-c1ccc(OC)cc1)CCN(C)C3	·	0	·	3	0	·
CCOC(=O)C1CCN(C2=NC(=O)/C(=C/c3ccc(Cl)cc3)S2)CC1	96*	0	-3	0	4	1
CC(=O)N[C@@H]1CC[C@@H](CCNC(=O)Nc2ccc(C(F)(F)F)cc2)O[C@H]1CO	·	·	·	·	·	-219
COc1cc(-c2oc3cc(O)cc(O)c3c(=O)c2O[C@@H]2O[C@H](COC3O[C@@H](C)[C@H](O)[C@@H](O)[C@H]3O)[C@@H](O)[C@H](O)[C@H]2O)ccc1O (stereo partly specified)	94*	0	8	0	·	-8
CCCNC(=O)N(C)C[C@@H]1Oc2ncc(-c3ccncc3)cc2C(=O)N([C@@H](C)CO)C[C@@H]1C	·	·	·	·	·	0
COC(=O)c1sccc1NC(=S)N1CCC(C(N)=O)CC1	-3	1	-25	2	-2	0
Cc1ccc(CN2CCN(/N=C/c3ccc(C(F)(F)F)cc3)CC2)c(C)c1	-3	0	326*	0	1	-2
COC(=O)C(=C/C(C)=C/c1cccnc1)C(=O)OC	92*	0	35	19	6	0
COc1cc(-c2cc(=O)c3c(O)cc(O)cc3o2)ccc1O	-10	·	6	-5	·	·
SMILES	ALR H2O2 inh	CDK5 p35 inh	SUMO Mot1 rescue	Glyco luc inh	NSD2 HMT inh	CASP6 VEID inh
CCN(CC)c1ccc(NC(=O)CN2C(=O)CSc3ncccc32)c(C)c1	97*	-3	301	-2	·	-2
O=C(C[C@H]1C[C@@H]2c3cc(NC(=O)CC4CC4)ccc3O[C@@H]2[C@@H](CO)O1)NCc1ccc2c(c1)OCO2	·	·	·	·	·	1
CCOC(=O)CSc1nc2sc3c(c2c(=O)n1-c1ccccc1)CCN(C)C3	100*	0	8	-2	2	-1
O=C(CSCc1ccccc1)Nc1cccc(C(=O)Nc2ccccc2C(=O)O)c1	98*	-1	-12	0	7	·
COc1cccc(C(=O)N2CCCC(Nc3ccc(C)c(C)c3)C2)c1 (stereo unspecified)	98*	0	7	1	4	-3
CC1(C)CCCN(C(=O)c2coc(=O)c(Br)c2)C1	·	0	·	3	114*	·
CC(C)(C)S(=O)(=O)N1C[C@@H]2CC/C=C\C/C(c3ccccc3)=C\2[C@H]1CCO	·	1	·	38*	·	2
C[C@@H]1CN([C@@H](C)CO)C(=O)Cc2cc(NC(=O)Nc3ccc(C(F)(F)F)cc3)ccc2O[C@H]1CN(C)S(=O)(=O)c1ccccc1	·	·	·	·	·	-1
CCC(C)(C)n1nnnc1C(c1ccc2ncccc2c1)N1CCCC(C)C1 (stereo unspecified)	-20	1	342*	-1	2	·
O=C(CC1CC1)N1CC2(C1)[C@@H](c1ccccc1)[C@@H](CO)N2Cc1cccc(F)c1	·	·	·	·	·	-2
CCn1c(=O)cc(OCC(=O)O)c2ccccc21	-2	-1	·	-2	6	·
NS(=O)(=O)c1ccc(NC(=O)/C=C/c2ccco2)cc1	96*	-2	6	3	19	54*
C[C@@H]1O[C@@H](Oc2c(-c3cc(O)c(O)c(O)c3)oc3cc(O)cc(O)c3c2=O)[C@H](O)[C@H](O)[C@H]1O	99*	0	-2	0	·	22
CC(=O)N1CCc2cc(S(=O)(=O)CCC(=O)N3CCN(c4ccccc4)CC3)ccc21	25	-1	149	-2	-2	1
CCC(=O)N[C@H]1C=C[C@H](CC(=O)NCc2ccccc2OC)O[C@H]1CO	·	·	·	·	·	5
CC(C)CC#Cc1cnc2c(c1)C(=O)N([C@H](C)CO)C[C@@H](C)[C@H](CN(C)S(=O)(=O)c1cn(C)cn1)O2	·	·	·	·	·	-2
COc1ccccc1/C=N/Nc1cc(C)nc2ccc(C)cc12	99*	0	-1	1	0	-1
CCCCN(c1ccccc1)c1ncnc2nc[nH]c12	·	1	-2	-1	·	·
CN(C)c1cccc(C(=O)NCc2ccccc2Cl)c1	11	0	238	0	0	0
O=C(C[C@@H]1CC[C@H](NS(=O)(=O)c2ccc(F)cc2)[C@@H](CO)O1)N1CCc2ccccc2C1	·	·	·	·	·	-2
CCCc1[nH][nH]c(=O)c1C(c1ccc(Br)cc1)C(C#N)C#N (stereo unspecified)	95*	3	12	0	5	·
Cc1ccccc1Nc1nc(CSc2nnc(-c3ccoc3C)n2C)cs1	97*	1	9	3	1	·
Nc1cccc(CCc2ccncc2)c1	90*	0	38	1	10	-1
COCCNC(=O)C[C@@H]1CC[C@H](NC(=O)NC2CCCC2)[C@@H](CO)O1	·	·	·	·	·	6
